Each structure is given as a SMILES string. Inconclusive results are not listed. Entries that show only a call come without a potency. The source made the active and inactive calls. Calls come from the whole dose curve; as a rule, active = well fitted cell-killing curve with a large enough effect; inconclusive = small, poorly fitted or top-dose-only effect; inactive = flat fitted curve, though single readings scatter.

The first assay can be described thus: Cell Viability - H-4-II-E (AID 543). Note: nearly all actives have a fitted effect of over 35% in size. As to conditions: H-4-II-E rat hepatoma viability; series mostly up to 92.2 µM. The essentials:
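Rat hepatoma H-4-II-E cells (1500/well) were plated, incubated 5 hr at 37 °C, then exposed to compounds for 40 hr at 37 °C. Cellular ATP was read by CellTiter-Glo luminescence; AC50 came from Hill-equation fits of concentration-response data.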
On to `Oc1cccc(Cl)c1Cl`, for which the Potency entry is “inactive”.
As for `CCC/C=N/O`, the Potency result was “inactive”.
On the same count and under the same terms, the entry for `Nc1cccc2ccccc12` is “inactive”; for `Cc1cnc[nH]1` it is “inactive”.
The same measure, in the same setting: under `CN(C)N=O` stands “inactive”.
Same read-out and setting: under `COc1c(C(C)(C)C)cc([N+](=O)[O-])c(C)c1[N+](=O)[O-]` stands “inactive”.
Turning to `C=C(Cl)CCl`, the Potency entry was “inactive”.
On the same count and under the same terms, the entry for `ClCCOCOCCCl` is “inactive”.
The same measure, in the same setting: under `CC12CC1(C)C(=O)N(c1cc(Cl)cc(Cl)c1)C2=O` (stereo not given) stands “inactive”; under `CC(C)(Cl)[N+](=O)[O-]`, “inactive”; under `CCCCOCC1CO1` (stereo not given), “inactive”.
`O=C(O)c1cccc(Cl)c1`: the Potency entry was “inactive”.
Regarding `C1CC2OC2CC1C1CO1` (stereo not given), the Potency entry was “inactive”.
Same read-out and setting: the entry for `Brc1cccc(-c2ccccc2)c1` is “inactive”; for `Oc1c(Cl)cccc1Cl` it is “inactive”; for `ClCCOCCCl` it is “inactive”.
Still for that read-out and setting: the entry for `CCNCC` is “inactive”; for `CC(C)C#N` it is “inactive”.
For the compound `Cl/C=C\Cl`, the Potency entry is “inactive”.
As for `c1ccc2c(c1)CCNC2`, the Potency result is “inactive”.
Still for that read-out and setting: under `CCBr` stands “inactive”; under `O=[N+]([O-])c1ccc(Cl)c(Cl)c1Cl`, “inactive”.
The same measure, in the same setting: under `Cc1ccccc1[N+](=O)[O-]` stands “inactive”; under `C=CC(=O)OCCN(C)C`, “inactive”; under `CC(C)(C)C(O)(CCc1ccc(Cl)cc1)Cn1cncn1` (stereo not given), “inactive”.
As to `N#CCCCCC#N`, the Potency entry was “inactive”.
On to `CN=C=O`, for which the Potency result was “inactive”.
As to `c1ccc(C2CO2)cc1` (stereo not given), the Potency entry is “inactive”.
On to `CCCCCC[N+](=O)[O-]`, for which the Potency result was “inactive”.
On the same count and under the same terms, the entry for `OCC(Cl)CCl` (stereo not given) is “inactive”; for `COc1ccc(C=O)cc1` it is “inactive”; for `Nc1ccc(Cl)c(Cl)c1` it is “inactive”.
Turning to `CC(=O)[O-].CC(=O)[O-].CC(=O)[O-].[Cr+3]`, the Potency entry is “inactive”.
`CC(=O)CCC(C)=O`: the Potency result is “inactive”.
Same read-out and setting: under `C=CC(=O)OCC(CC)CCCC` (stereo not given) stands “inactive”.

A short description of a further assay: Cell Viability - SH-SY5Y (AID 544). Note: nearly all actives have a fitted effect of over 55% in size. Particulars: SH-SY5Y neuroblastoma cell viability; viability change, negative = cytotoxic: at 92.2 µM (top of the series). The essentials: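 Human neuroblastoma SH-SY5Y cells (1500/well) in complete medium were exposed to compounds for 40 hr at 37 °C; intracellular ATP was then quantified by CellTiter-Glo luminescence after 20 min at room temperature. AC50 came from Hill-equation concentration-response fits.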
In the case of `Oc1cccc(Cl)c1Cl`, the Potency entry is “inactive”.
Take `CCC/C=N/O`: the Potency entry is “inactive”.
For `Nc1cccc2ccccc12`, the Potency entry was “inactive”.
On the same count and under the same terms, under `Cc1cnc[nH]1` stands “inactive”; under `CN(C)N=O`, “inactive”.
With `COc1c(C(C)(C)C)cc([N+](=O)[O-])c(C)c1[N+](=O)[O-]`, the Potency result is “inactive”.
Still for that read-out and setting: under `C=C(Cl)CCl` stands “inactive”.
Consider `ClCCOCOCCCl`, for which the Potency result was “inactive”.
As for `CC12CC1(C)C(=O)N(c1cc(Cl)cc(Cl)c1)C2=O` (stereo not given), the Potency entry was “inactive”.
Same read-out and setting: under `CC(C)(Cl)[N+](=O)[O-]` stands “inactive”; under `Cl/C=C/Cl`, “inactive”.
For the compound `CCCCOCC1CO1` (stereo not given), the Potency result was “inactive”.
Take `O=C(O)c1cccc(Cl)c1`: the Potency result is “inactive”.
The same measure, in the same setting: under `C1CC2OC2CC1C1CO1` (stereo not given) stands “inactive”; under `Brc1cccc(-c2ccccc2)c1`, “inactive”.
The same measure, in the same setting: the entry for `Oc1c(Cl)cccc1Cl` is “inactive”; for `ClCCOCCCl` it is “inactive”.
The same measure, in the same setting: under `CCNCC` stands “inactive”; under `CC(C)C#N`, “inactive”.
Turning to `Cl/C=C\Cl`, the Potency result was “inactive”.
Same read-out and setting: the entry for `c1ccc2c(c1)CCNC2` is “inactive”; for `CCBr` it is “inactive”.
Regarding `O=[N+]([O-])c1ccc(Cl)c(Cl)c1Cl`, the Potency result is “inactive”.
Still for that read-out and setting: the entry for `N#CCCC#N` is “inactive”; for `Cc1ccccc1[N+](=O)[O-]` it is “inactive”; for `OCCBr` it is “inactive”.
Same read-out and setting: the entry for `C=CC(=O)OCCN(C)C` is “inactive”; for `CC(C)(C)C(O)(CCc1ccc(Cl)cc1)Cn1cncn1` (stereo not given) it is “inactive”.
Same read-out and setting: under `N#CCCCCC#N` stands “inactive”; under `CN=C=O`, “inactive”; under `c1ccc(C2CO2)cc1` (stereo not given), “inactive”.
Take `CCCCCC[N+](=O)[O-]`: the Potency result is “inactive”.
On the same count and under the same terms, under `OCC(Cl)CCl` (stereo not given) stands “inactive”.
Take `COc1ccc(C=O)cc1`: the Potency result is “inactive”.
The same measure, in the same setting: under `Nc1ccc(Cl)c(Cl)c1` stands “inactive”; under `CC(=O)[O-].CC(=O)[O-].CC(=O)[O-].[Cr+3]`, “inactive”.
On the same count and under the same terms, under `CC(=O)CCC(C)=O` stands “inactive”; under `C=CC(=O)OCC(CC)CCCC` (stereo not given), “inactive”.
Same read-out and setting: under `CC(C#N)CCC#N` (stereo not given) stands “inactive”.

A further assay can be described thus: Cell Viability - Renal Proximal Tubule (AID 545). Note: nearly all actives have a fitted effect of over 40% in size. Particulars: renal proximal tubule cells viability; series mostly up to 91.7 µM. The essentials:
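Viability taken as intracellular ATP (CellTiter-Glo luminescence) after 40 hr, 37 °C compound treatment of primary proximal tubule cells from rat kidney, 1000 cells/well; Hill-equation fits of qHTS concentration-response data gave AC50.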
As for `Oc1cccc(Cl)c1Cl`, the result was inactive.
Take `CCC/C=N/O`: the compound was classed as inactive.
Consider `Nc1cccc2ccccc12`, for which the compound was called inactive.
For the compound `CN(C)N=O`, the compound was classed as inactive.
Take `C=C(Cl)CCl`: the compound was classed as inactive.
Same read-out and setting: under `ClCCOCOCCCl` stands “inactive”.
Take `CC(C)(Cl)[N+](=O)[O-]`: the compound was classed as inactive.
`Cl/C=C/Cl`: the result was inactive.
With `CCCCOCC1CO1` (stereo not given), the outcome was inactive.
Still for that read-out and setting: under `C1CC2OC2CC1C1CO1` (stereo not given) stands “inactive”; under `Brc1cccc(-c2ccccc2)c1`, “inactive”; under `ClCCOCCCl`, “inactive”.
On to `CCNCC`, for which the compound was called inactive.
Still for that read-out and setting: under `CC(C)C#N` stands “inactive”; under `c1ccc2c(c1)CCNC2`, “inactive”; under `CCBr`, “inactive”.
The same measure, in the same setting: the entry for `O=[N+]([O-])c1ccc(Cl)c(Cl)c1Cl` is “inactive”.
For `N#CCCC#N`, the compound was called inactive.
Same read-out and setting: the entry for `Cc1ccccc1[N+](=O)[O-]` is “inactive”.
Consider `OCCBr`, for which the compound was classed as inactive.
Still for that read-out and setting: the entry for `C=CC(=O)OCCN(C)C` is “inactive”; for `CC(C)(C)C(O)(CCc1ccc(Cl)cc1)Cn1cncn1` (stereo not given) it is “inactive”; for `N#CCCCCC#N` it is “inactive”.
The same measure, in the same setting: the entry for `c1ccc(C2CO2)cc1` (stereo not given) is “inactive”; for `OCC(Cl)CCl` (stereo not given) it is “inactive”.
As for `COc1ccc(C=O)cc1`, the compound was called inactive.
On the same count and under the same terms, under `Nc1ccc(Cl)c(Cl)c1` stands “inactive”; under `CC(C#N)CCC#N` (stereo not given), “inactive”.

A short description of a further assay: Cell Viability - Mesenchymal (AID 546).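 Note: cells exposed to compound for 40 hours before reading.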 As to conditions: mesenchymal cells viability, qHTS; series mostly up to 91.7 µM. The essentials: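 Human kidney mesenchymal cells from normal renal glomeruli, 1000 cells/well, rested 5 hr at 37 °C, then treated 40 hr at 37 °C in complete medium. Cellular ATP read by CellTiter-Glo luminescence; AC50 from Hill-equation fits.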
(In general: In qHTS, concentration-response curves come from the screen itself.)
On to `Oc1cccc(Cl)c1Cl`, for which the Potency result was “inactive”.
Turning to `CCC/C=N/O`, the Potency result is “inactive”.
On the same count and under the same terms, under `Cc1cnc[nH]1` stands “inactive”.
In the case of `CN(C)N=O`, the Potency result was “inactive”.
Still for that read-out and setting: under `COc1c(C(C)(C)C)cc([N+](=O)[O-])c(C)c1[N+](=O)[O-]` stands “inactive”.
The same measure, in the same setting: the entry for `C=C(Cl)CCl` is “inactive”.
For the compound `ClCCOCOCCCl`, the Potency result is “inactive”.
Consider `CC12CC1(C)C(=O)N(c1cc(Cl)cc(Cl)c1)C2=O` (stereo not given), for which the Potency result is “inactive”.
On the same count and under the same terms, the entry for `Cl/C=C/Cl` is “inactive”.
Still for that read-out and setting: the entry for `CCCCOCC1CO1` (stereo not given) is “inactive”; for `O=C(O)c1cccc(Cl)c1` it is “inactive”.
On the same count and under the same terms, the entry for `Brc1cccc(-c2ccccc2)c1` is “inactive”; for `Oc1c(Cl)cccc1Cl` it is “inactive”; for `ClCCOCCCl` it is “inactive”.
`CCNCC`: the Potency entry was “inactive”.
Take `CC(C)C#N`: the Potency result was “inactive”.
On the same count and under the same terms, under `Cl/C=C\Cl` stands “inactive”; under `c1ccc2c(c1)CCNC2`, “inactive”; under `O=[N+]([O-])c1ccc(Cl)c(Cl)c1Cl`, “inactive”.
Still for that read-out and setting: the entry for `N#CCCC#N` is “inactive”.
Turning to `Cc1ccccc1[N+](=O)[O-]`, the Potency entry is “inactive”.
Consider `OCCBr`, for which the Potency entry is “inactive”.
For the compound `C=CC(=O)OCCN(C)C`, the Potency result was “inactive”.
As for `CC(C)(C)C(O)(CCc1ccc(Cl)cc1)Cn1cncn1` (stereo not given), the Potency entry was “inactive”.
In the case of `N#CCCCCC#N`, the Potency entry is “inactive”.
Take `CN=C=O`: the Potency result was “inactive”.
Same read-out and setting: under `c1ccc(C2CO2)cc1` (stereo not given) stands “inactive”.
On the same count and under the same terms, under `CCCCCC[N+](=O)[O-]` stands “inactive”.
Still for that read-out and setting: the entry for `OCC(Cl)CCl` (stereo not given) is “inactive”.
In the case of `CC(=O)[O-].CC(=O)[O-].CC(=O)[O-].[Cr+3]`, the Potency result was “inactive”.
The same measure, in the same setting: under `CC(=O)CCC(C)=O` stands “inactive”.
The same measure, in the same setting: the entry for `C=CC(=O)OCC(CC)CCCC` (stereo not given) is “inactive”; for `CC(C#N)CCC#N` (stereo not given) it is “inactive”.

These data come from PubChem BioAssay (NCATS).
